# In all, about 6,200 compounds went through this assay and about 2,900 (47%) were called active. Rule as the data show it: active = inhibition above about 50%; inactive = the rest. So high a share suggests a set chosen from earlier hits. The list shows a part of the results.
# Assay: Mycobacterium tuberculosis growth inhibition, primary screen (AID 1259343)
# Settings: inhibition: at 10 µM, hits give high values; outcome: 10 uM
row,SMILES,inhibition
1,N#Cc1ccc(OCCn2nccc2-c2ccncc2)cc1,61.2% (active)
2,N[C@@H](CCCCNC(=O)c1cccnc1)C(=O)NNc1ccc(Cl)cc1,95.5% (active)
3,Fc1ccc(CNc2ncnc3c2cnn3-c2ccc(F)cc2)cc1,-7.37% (inactive)
4,CCCCCC12CCC(CC(=O)O)(CC1)CC2,70.4% (active)
5,CNC(=O)c1ccc(CN(C)c2ccc(C(F)(F)F)cn2)cc1,56.7% (active)
6,Cc1nn(-c2ccccc2)c2[nH]cc(C(=O)Nc3ccccc3)c(=O)c12,53.1% (active)
7,CCNC(=S)N1CCN(S(=O)(=O)c2ccc(Cl)s2)CC1,99.5% (active)
8,Cc1ccc(Cc2nnc(SCC(=O)Nc3ccc(OC(F)F)cc3)[nH]c2=O)cc1,44.2% (inactive)
9,O=C(Nc1ccc(Oc2ccccc2)nc1)C1CCN(Cc2cccc3nonc23)CC1,inactive
10,Cc1ccc(-c2c(C)nn3c(NCCc4ccccc4)cc(C)nc23)cc1,-2.64% (inactive)
11,COC(=O)c1c(NC(=O)c2ccccc2Cl)sc2c1CCCC2,98.2% (active)
12,CCN1CC(=Cc2cc(C)n(C3CC3)c2C)C(=O)C(=Cc2cc(C)n(C3CC3)c2C)C1,30.3% (inactive)
13,Cc1c(N)c(C)c([N+](=O)[O-])c(C)c1[N+](=O)[O-],-53.9% (inactive)
14,O=C1N(c2ccccc2)C(c2ccco2)C1(F)F (centres undefined),40.3% (inactive)
15,O=C1C=C(Nc2ccc3ccccc3c2)CCC1,89.7% (active)
16,CCCCN(C)C(=O)c1ccc(Nc2nc(C(N)COCc3ccccc3)cs2)nc1 (centres undefined),64.2% (active)
17,CC(C)(C)c1noc(COc2ccc(O)cc2)n1,39.8% (inactive)
18,Cc1ccc(-c2ncc(C(=O)NC(C)C)s2)c(C)c1,61.8% (active)
19,Cc1cnc(C(=O)NCc2ccc3c(c2)OCO3)cn1,63.5% (active)
20,CCOc1ccccc1N=Cc1c(C)c(C#N)c2[nH]c3ccccc3n2c1=O,1.57% (inactive)
21,COCCN=c1scc(-c2ccco2)n1N=Cc1cc(Br)c(O)c(OC)c1,15.7% (inactive)
22,COc1ccc(-c2nnc(C(C)Nc3cccc4c3CCCC4)o2)cc1 (centres undefined),67.9% (active)
23,COc1ccc2cc(C=C3COc4ccccc4C3=O)ccc2c1,-0.42% (inactive)
24,CN(CC1Cc2ccccc2O1)C(=O)c1cc(COc2ccc3ncccc3c2)on1 (centres undefined),35.5% (inactive)
25,Cc1ccc(OP(N)(=O)Oc2ccc(C)cc2)cc1,-4.77% (inactive)

row,SMILES,inhibition
1,COc1ccccc1OCCCOc1ccc(C)cc1Br,34.8% (inactive)
2,Cc1cc(CC(=O)NC2CC2c2ccc(Br)cc2)no1 (centres undefined),13.2% (inactive)
3,Cc1occc1C(=O)Nc1cc(Cl)ccc1C(=O)O,62.5% (active)
4,OC1(C2(O)CC(c3ccccc3)NO2)CCCCC1 (centres undefined),27.1% (inactive)
5,O=C(Nc1nncs1)c1ccc(C2CCCCC2)cc1,82.1% (active)
6,N#Cc1nc(COc2ccc(Cl)cc2)oc1N1CCCC1,92.6% (active)
7,CC(C)(C)c1ccc(C(=O)Nc2nnc(-c3cccnc3)o2)cc1,97.4% (active)
8,c1cnc(N2CCN(Cc3csc(-c4cccs4)n3)CC2)nc1,40.8% (inactive)
9,CCOC(=O)c1ccc(NC(=O)c2cc3cc([N+](=O)[O-])ccc3oc2=N)cc1,62.9% (active)
10,OC(c1cccc(F)c1)c1ncc(-c2ccc(Oc3ccccc3)cc2)[nH]1 (centres undefined),89.6% (active)
11,CCOc1nc(NC(C)c2ccccc2)ncc1Br (centres undefined),28% (inactive)
12,O=C(O)c1cc(Br)c2ccccc2c1O,96% (active)
13,CC(C)COC(=O)Nc1ccc2nc(N3CCOCC3)sc2c1,27.4% (inactive)
14,CC(NC(=O)c1ccc(Oc2ccccc2)cc1)C1CCCO1 (centres undefined),92.8% (active)
15,CCC(=O)NC(=S)Nc1ccc(C(=O)NC(C)(C)C)cc1,37.3% (inactive)
16,FC(F)(F)c1ccc(N2CCN(C(=S)NC3CC3)CC2)nc1,-12.1% (inactive)
17,c1ccc(OCc2noc(COc3ccc4ncccc4c3)n2)cc1,64.9% (active)
18,O=S(=O)(Nc1nc2ccccc2s1)c1cccs1,-38.3% (inactive)
19,CN1c2ccccc2-c2nc3ccccc3n2C1c1ccco1 (centres undefined),24.8% (inactive)
20,CCC(C)NC(=O)c1cnc(N2CCN(c3ccccc3[N+](=O)[O-])CC2)nc1OC (centres undefined),2.36% (inactive)
21,CCC(C)(C)C1CCc2sc3ncnc(NCCN4CCOCC4)c3c2C1 (centres undefined),85% (active)
22,Cc1cn2c3c(=O)n(CC(=O)C(C)(C)C)c(=O)n(C)c3nc2n1C1CCCC1,-30.1% (inactive)
23,O=C(Nc1nnc(C2=COCCO2)o1)c1cc(Cl)cc(Cl)c1,93.4% (active)
24,O=C(/C=C(\O)c1ccccc1)c1ccccc1O,100% (active)
25,O=c1cc(-c2c(F)c(F)c(F)c(F)c2F)oc2c(F)c(F)c(F)c(F)c12,100% (active)

row,SMILES,inhibition
1,O=C1NC(=S)SC1=Cc1ccccc1OC(F)F,81.1% (active)
2,C#CCN(CC=C)Cc1nc(-c2ccc(OCC)cc2)oc1C,-15.4% (inactive)
3,Cc1cccc(OCC(O)Cn2cnc3ccc(Cl)cc3c2=O)c1 (centres undefined),86.5% (active)
4,CCCCCOc1ccc(Nc2cc(-c3cccc(N)c3)ncn2)cc1,5.27% (inactive)
5,Nc1cc(S(=O)(=O)N2CCCCC2)ccc1Oc1ccc(Cl)cc1,16.6% (inactive)
6,O=C(c1cnn(-c2ccc(F)cc2)c1)c1ccccc1O,42.7% (inactive)
7,CC(C)c1cc(=O)[nH]c(-n2nc(-c3cccs3)cc2NC(=O)COc2ccccc2F)n1,100% (active)
8,CCc1cc(OCc2ccc(C(N)=O)cc2)ccc1Cl,-54% (inactive)
9,C=CCc1c(C)nc2c(-c3ccccc3)cnn2c1NCCN(C)C,inactive
10,Cc1cc(C)cc(Nc2ncc([N+](=O)[O-])cc2[N+](=O)[O-])c1,92.8% (active)
11,CC(C)c1ccc(C(=O)Nc2sccc2C(=O)N2CCCC2)cc1,16.5% (inactive)
12,N#Cc1ccc(CNc2ccc(F)cc2Cl)cc1,-56.2% (inactive)
13,Cc1cc([N+](=O)[O-])cc(C(C)(C)C)c1O,101% (active)
14,Cc1ccc(/C=C/c2nc3scc(CC(C)C)c3c(=O)[nH]2)s1,-12.6% (inactive)
15,O=C(NCCCc1ccccc1)c1cc(=O)c(OCc2ccc(F)cc2)co1,99.9% (active)
16,Cc1ccc(-c2nc(-c3ccc(Br)cc3)no2)cc1,11.5% (inactive)
17,Cn1cccc1C(=O)OCc1nc2scc(-c3ccccc3)c2c(=O)[nH]1,37.5% (inactive)
18,N#Cc1cccnc1N1CCC(CCc2ccc(O)cc2)CC1,93.1% (active)
19,COc1ncc(CN2CCCC(CCc3ccccc3C(F)(F)F)C2)cn1 (centres undefined),77.6% (active)
20,O=C(NS(=O)(=O)c1ccccc1)c1cccc(Cl)c1,88.3% (active)
21,NC(=O)c1c(NC(=O)C2CCCCC2)sc2c1CCCC2,-14.9% (inactive)
22,C(=NNc1ccc2ccccc2n1)c1cccs1,39.2% (inactive)
23,Cc1ccccc1-c1nnc(CN2CCCC3CCCC32)o1 (centres undefined),59% (active)
24,O=C(CCl)N1CCC(Cc2ccccc2)CC1,-0.35% (inactive)

# — PubChem BioAssay AID1259343 (VanderVen Lab, College of Veterinary Medicine, Cornell …, 2017)
